In the library only some 11% were active in any assay of this set; here they are far more common.
AMA1 RON2 block = AMA1-RON2 (P. falciparum) interaction inhibition | AID 720542 | Potency, µM (top dose mostly 58.2 µM), without a hit: top-dose activity change, negative = inhibition, actives largely listed as inhibitors | AlphaScreen AMA1-biotinylated RON2 peptide binding | 360,000 compounds, 0.2% hits;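 also: 0% = vehicle wells and -100% = peptide control; nearly all actives have a fitted effect of over 45% in size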
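AMA1 (3D7) with his tag at 25 nM final met compounds first, then biotinylated RON2 peptide at 25 nM; detection used donor plus acceptor beads, 10 µg/mL apiece, read by AlphaScreen after 30 min at room temperature.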
HCV inhibitor = blocks hepatitis C virus | 340,000 compounds, 3.4% hits | Potency, µM (top dose mostly 41.8 µM), without a hit: at the top dose activity change, negative = inhibition, actives largely listed as inhibitors | Huh7.5.1 HCVcc-Cre infection, luciferase reporter, 44 h
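1,000 cells/well; 4 h culture; + compound; + HCVcc-Cre (~0.5 moi); 44 h; luciferase substrate, RT 15 min; read 15 sec.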
AmpC inh detg = blocks E. coli AmpC beta-lactamase in detergent assay; P00811; AmpC hydrolysis of nitrocefin, absorbance 480 nm, 0.01% Triton; Potency, µM (series often up to 114 µM), inactives show at the highest dose activity change, negative = inhibition, actives largely listed as inhibitors; 370,000 compounds, 0.041% hits;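 also: 0% = no-compound wells and -100% = no-enzyme wells; nearly all actives have a fitted effect of over 25% in size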
Target sequence (P00811 whole entry, looked up): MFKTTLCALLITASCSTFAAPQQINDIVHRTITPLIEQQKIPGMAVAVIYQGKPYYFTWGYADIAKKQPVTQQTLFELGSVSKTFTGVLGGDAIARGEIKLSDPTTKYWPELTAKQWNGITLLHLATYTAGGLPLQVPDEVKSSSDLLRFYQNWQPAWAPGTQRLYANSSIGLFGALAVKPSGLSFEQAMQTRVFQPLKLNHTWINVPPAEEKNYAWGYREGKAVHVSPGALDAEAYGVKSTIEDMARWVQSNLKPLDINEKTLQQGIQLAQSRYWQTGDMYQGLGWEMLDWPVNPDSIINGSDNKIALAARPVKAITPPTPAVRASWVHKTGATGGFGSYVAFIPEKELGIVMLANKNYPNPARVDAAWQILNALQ
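20 mM phosphate pH 7.0 + 0.01% (detergent screen) or 0.0001% Triton X-100; 5.3 nM AmpC reagent; cpd preinc 15 min RT; nitrocefin (800 uM stock) to start; A480 q20 s × 4 min; Activity was normalised to no-enzyme and no-compound control wells.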
Pf growth 48h = P. falciparum growth inhibition at 48 hours (one generation) | P. falciparum luciferase growth in erythrocytes, 48 h | AID 504832 | 310,000 compounds, 5.9% hits | Potency, µM (doses to about 28.7 µM), inactives show at the top dose activity change, negative = inhibition, actives largely listed as inhibitors
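Firefly luciferase activity from engineered P. falciparum reports growth; inhibitors lower the luminescent signal. Cultures contained 2% hematocrit erythrocytes at 0.1% final parasitemia.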
AmpC no deterg = inhibitors of E. coli AmpC beta-lactamase without detergent. P00811. 330,000 compounds, 0.52% hits. AmpC nitrocefin hydrolysis, absorbance 480 nm, 0.0001% Triton. Potency, µM (highest dose often 57.1 µM), for inactives: at the highest dose activity change, negative = inhibition, most hits filed as inhibitors. AID 485341;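 also: plate controls were no compound for no effect and no enzyme for full effect; nearly all actives have a fitted effect of over 20% in size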
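20 mM phosphate pH 7.0 + 0.01% (detergent screen) or 0.0001% Triton X-100; 5.3 nM AmpC reagent; cpd preinc 15 min RT; nitrocefin (800 uM stock) to start; A480 q20 s × 4 min; Activity was normalised to no-enzyme and no-compound control wells.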
Pf growth 96h = P. falciparum growth inhibition at 96 hours; P. falciparum luciferase reporter growth, 96 h; 320,000 compounds, 6.9% hits; Potency, µM (series often up to 28.7 µM), inactives show top-dose activity change, negative = inhibition, actives largely listed as inhibitors
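Readout is luminescence from an integrated firefly luciferase in P. falciparum. Red cells, 2% hematocrit and 0.05% parasitemia final, were cultured with compound through two parasite generations (96 hours) at 37 C, 5% CO2.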
Starred values were filed as active, the others as inactive; [ ] = another dose, or the depositor's remark. Calls follow the shape of the dose curve; as a rule, active = well fitted curve in the direction sought with a large enough effect; inconclusive = small, poorly fitted or top-dose-only effect, or another doubt; inactive = no such curve, though single readings can be large; an effect the other way counts as inactive or inconclusive. Unless noted, % is scaled to controls: 0 for no effect and ±100 for the full control effect; potency is read from the fitted curve at half-maximal effect.

For Cc1cc(C)nc(N2CCC(C(=O)NCc3ccccc3)CC2)n1 the results were AMA1 RON2 block 12%, HCV inhibitor -12%, AmpC inh detg -3%, Pf growth 48h 22%, AmpC no deterg -8% and Pf growth 96h inconclusive.
For Cc1cccc(C)c1Nc1nnc(SCc2cn3cccc(C)c3n2)s1 the results were AMA1 RON2 block -24%, HCV inhibitor -12%, AmpC inh detg -11%, Pf growth 48h inconclusive, AmpC no deterg -10% and Pf growth 96h 10µM*.
For O=C(NC12CC3CC(CC(C3)C1)C2)N1CCN(c2ccccn2)CC1 the results were AMA1 RON2 block -2%, HCV inhibitor 19%, AmpC inh detg 2%, Pf growth 48h 12µM*, AmpC no deterg inconclusive and Pf growth 96h 2%.
`COc1ccccc1OCCSc1ncnc2nc[nH]c12` gave AMA1 RON2 block -14%, HCV inhibitor -29%, AmpC inh detg -2%, Pf growth 48h 4%, AmpC no deterg -3% and Pf growth 96h 12µM*.
O=C1CN(C(=O)Nc2ccccc2Cl)C(c2ccccc2)c2c(sc3c2CCCC3)N1 (stereo not drawn) was read as AmpC inh detg -3%.
CC(=O)N1c2ccc(S(=O)(=O)NCC3CCC(C(=O)N4CCCC(C)C4)CC3)cc2CC1C (stereo not drawn) was read as AMA1 RON2 block -10%, HCV inhibitor -17%, AmpC inh detg -6%, Pf growth 48h inconclusive, AmpC no deterg 126% and Pf growth 96h 1.2µM*.
CCc1cccc(C)c1NC(=O)C1=C(C)C(=O)OC12CCC(C)CC2 (stereo not drawn) was read as AmpC inh detg 11%.
`COc1cc(N)c(Cl)cc1C(=O)N[C@@H]1CCN(CCCOc2ccc(F)cc2)C[C@@H]1OC` gave AmpC inh detg 2% and AmpC no deterg 91%.
`CCN(CC)c1ncnc2c1ncn2Cc1c(Cl)cccc1Cl` gave AMA1 RON2 block 0%, HCV inhibitor 13µM*, AmpC inh detg -3%, Pf growth 48h inconclusive, AmpC no deterg 24% and Pf growth 96h 5%.
`COc1cccc(C(c2ccccc2)N2C3CCC2CN(S(=O)(=O)c2ccc(F)cc2)CC3)c1` (stereo not drawn) gave AMA1 RON2 block -3%, HCV inhibitor -8%, AmpC inh detg 2%, Pf growth 48h 2.1µM*, AmpC no deterg -15% and Pf growth 96h 0%.
COc1cc(C2CC(=O)N(Cc3cccc(F)c3)c3ccccc3S2)cc(OC)c1OC (stereo not drawn) was read as AmpC inh detg -3%.
Screening CS(=O)(=O)c1cnc(-c2ccccc2)nc1Sc1ccc(F)cc1 returned AMA1 RON2 block 4%, HCV inhibitor inconclusive, AmpC inh detg 5%, AmpC no deterg -10% and Pf growth 96h -11%.
CC1=NN(/C(=N\c2nnc(C)s2)Nc2ccccc2)[C@H](c2cccc3ccccc23)S1 was read as AMA1 RON2 block 3%, HCV inhibitor inconclusive, AmpC inh detg -2%, Pf growth 48h 6.6µM*, AmpC no deterg 130% and Pf growth 96h 9.3µM*.
For COC(=O)c1ccccc1NC(=O)CSc1cc(-c2ccccc2)nc(C)n1 the results were AmpC inh detg 13%.
For COc1cccc(N2CCN(C(=O)c3ccc(Cn4c(=O)[nH]c5cc(OC)c(OC)cc5c4=O)cc3)CC2)c1 the results were AmpC inh detg 2%.
Screening CCOc1cc(NC(=S)Nc2ccccc2)c(OCC)cc1NC(=O)c1ccc(OC)cc1 returned AMA1 RON2 block 11%, HCV inhibitor inconclusive, AmpC inh detg 0%, Pf growth 48h 12µM*, AmpC no deterg -19% and Pf growth 96h inconclusive.

Source: PubChem
